# Most compounds without a hit are left out; they make up all but 4.6% or so of the library.
# D1 ag: human D1 receptor agonism; AID 504660; activation, % at 2 µM; HEK293 T-REx D1 cells, calcium flux, agonist mode; actives 1% (n = 360,000); further: 0% is about no effect
#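 Tetracycline-induced HEK293 TREx D1 cells, force-coupled to calcium signalling, were dye-loaded with a no-wash calcium kit. Compound was pin-added after a 10 s baseline. Fluorescence was read kinetically at 1 cycle/s for 180 s, with calcium rises flagged as agonism.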
# TRHR ag: TRH receptor (human) agonism; TRHR cells, calcium flux fluo-8, FDSS agonist mode; activation, % at 2 µM; AID 493084; P34981; actives 0.18% (n = 360,000); further: 0% is about no effect
# Target sequence (P34981 whole entry, looked up): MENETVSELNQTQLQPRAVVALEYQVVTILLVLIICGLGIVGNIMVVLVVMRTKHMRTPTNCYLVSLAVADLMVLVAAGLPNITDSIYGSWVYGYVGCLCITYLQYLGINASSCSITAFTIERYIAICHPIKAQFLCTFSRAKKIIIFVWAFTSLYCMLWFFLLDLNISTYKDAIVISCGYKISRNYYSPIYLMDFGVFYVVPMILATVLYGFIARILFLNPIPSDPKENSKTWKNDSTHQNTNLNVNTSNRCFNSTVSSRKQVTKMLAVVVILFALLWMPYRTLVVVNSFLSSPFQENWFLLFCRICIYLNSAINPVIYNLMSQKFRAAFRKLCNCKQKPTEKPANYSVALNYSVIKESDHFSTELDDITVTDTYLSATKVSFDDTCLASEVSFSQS
#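 Fluo-8-loaded TRHR cells; 10 s baseline, compound added, kinetic Ca2+ fluorescence read 1/s, agonist mode.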
# TRHR enhancer: allosteric enhancers of human TRH receptor; P34981; TRHR cells, fluo-8 calcium fluorescence, EC20 TRH enhancement; enhancement, % at 2 µM; actives 0.66% (n = 360,000); in the data active means enhancement above about 30%; further: 0% is about no effect
#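 TRHR-expressing cells loaded with fluo-8 calcium dye were read kinetically (ex 480/em 530) during compound addition, then stimulated with an EC20 of TRH (10 nM final). Enhancement of the Gq-mediated intracellular calcium response was scored.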
# D1 antag: blocks dopamine activation of the human D1 receptor | AID 504652 | P21728 | HEK293 TREx D1 cells, calcium flux, dopamine EC80; hits give low values | activity change, negative = inhibition, % at 10 µM | actives 3.2% (n = 360,000); in the data active means activity change below about -30%; further: on the % scale 0 is the no-effect control and ±100 the full control effect
#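 Kinetic fluorescence of a calcium dye serves as the read-out. D1-expressing Hek293 Trex cells, induced overnight at 30 C, are exposed to compound for 180 s before an EC80 dopamine addition, then read 180 s further.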
# D1 PAM: potentiators of human D1 dopamine receptor; P21728; HEK293 TREx D1 cells, calcium flux, dopamine EC20 potentiation; potentiation, % at 10 µM; actives 0.036% (n = 360,000); AID 504651; in the data active means potentiation above about 30%; further: 0% is about no effect
# The depositor's hits bear a star; nt = no result given. Unless noted, no stated cut-off is given here; in the data, active means activation above about 30%; inactive means the rest.
SMILES,D1 ag,TRHR ag,TRHR enhancer,D1 antag,D1 PAM
O=C(NCc1ccc(Cl)cc1)c1ccc(CSCc2cccc(Cl)c2)o1,39*,3,-4,-16,-4
CCOC(=O)N1CCC(NC(=O)c2ccc(CNS(=O)(=O)c3ccc(F)cc3)cc2)CC1,4,0,-7,-34*,-5
COc1cc(/C=N\NC(=O)CC#N)ccc1OC/C=C/c1ccccc1,-1,0,-9,-38*,-9
O=C(NC1CCCC1)c1ccc(CS(=O)(=O)c2ccc(Br)cc2)o1,1,0,-3,-30*,-4
Cc1ccc(S(=O)(=O)N2CCC(=O)N2)cc1,2,1,3,-68*,-11
COc1ccc(OC)c(-c2csc(NC(=O)Cc3ccccc3F)n2)c1,2,-1,32*,-3,-3
CCOC(=O)c1cc(-c2ccc(C)cc2)n(CC(=O)Nc2ccccc2F)c1C,2,0,5,22,-1
CCC1=C2CC[C@H]3C(=O)N(c4ccccc4)C(=O)[C@H]3[C@H]2[C@@]2(C)C(=NCC(=O)OC)OC(=O)N2C1=O,2,0,-14,22,-4
Cc1ccc(OCC(=O)NNC(=S)NC(=O)C(C)(C)C)c(Br)c1,82*,17,-4,-2,-1
COc1ccc(C(=O)/C(=C\c2ccco2)N2C=CC=CC2=C(C#N)C#N)cc1,9,0,-7,-41*,-8
c1ccc(-c2nc(NCc3ccco3)c3oc4ccccc4c3n2)cc1,2,1,4,-2,-7
C=CC[C@H]1CC(C)=C[C@H](CC=C)N1C(=O)c1cc(COc2ccccc2SC)on1,40*,2,-2,-13,3
COC(=O)c1ccccc1NC(=O)c1nc(-c2ccc(Cl)cc2)n2c1CCCCC2,0,1,35*,-10,-4
O=C(COC(=O)c1cc[n+]([O-])cc1)Nc1ccc(Br)cc1,1,0,5,9,7
Cc1ccc(C)c(NC(=O)CCc2ccc(C)o2)c1,2,0,-13,-1,-5
Oc1ccc(C[C@H]2CNCCN2CCC23CC4CC(CC(C4)C2)C3)cc1,24,0,6,1,1
COc1ccc(NC(=O)CO/N=C2\CCCc3nonc32)cc1,4,0,7,-5,7
COc1cccc(CNC(=O)Cn2c(=O)oc3cc(S(=O)(=O)N4CCCC4)ccc32)c1,5,0,1,-31*,-3
Oc1ccc(C23CCCC2C2(CCCC2)c2ccc(O)cc2O3)c(O)c1 (stereo not given),152*,0,5,-8,nt
COC(=O)[C@@H](NC(=O)N1CCC(C)CC1)C(C)C,1,1,3,5,4
CCN(CC(=O)NCc1ccc(Cl)cc1)C(=O)/C=C/c1ccc(Cl)c([N+](=O)[O-])c1,2,-1,1,-4,-3
C=CCOc1ccc(C2C(C#N)=C(N)N(N(C)C)C3=C2C(=O)CCC3)cc1 (stereo not given),2,0,3,1,-7
Cc1cc(C)cc(NC(=O)N2CCN3CCCCC3C2)c1 (stereo not given),2,0,0,-10,-2
O=C(Oc1ccc2c(c1)OCO2)C12CC3CC(CC(C3)C1)C2,2,-1,-10,9,7
COc1ccc(C(=O)COC(=O)c2ccccc2NS(=O)(=O)c2ccc(O)c([N+](=O)[O-])c2)cc1,9,0,4,-4,-4
SMILES,D1 ag,TRHR ag,TRHR enhancer,D1 antag,D1 PAM
CCOc1ccc(S(=O)(=O)N(C)c2ccc(OCC(=O)N3c4ccc(C)cc4C4CN(C)CCC43)cc2)cc1 (stereo not given),1,0,5,-40*,-6
N=c1oc2cc(O)ccc2cc1C(=O)Nc1nc2ccccc2s1,6,3,2,7,-10
CC(C)c1cc(CNC(=O)c2ccc(OC3CCN(Cc4ccccn4)CC3)cc2)on1,13,0,-2,-53*,-7
CCOC(=O)c1c(C)[nH]c(C(=O)N(C)Cc2cccc(OC)c2OC)c1C,38*,-1,4,2,-7
CCOC(=O)CN1C(=O)S/C(=C/c2ccc3c(c2)n(C)c(=O)n3C)C1=O,1,0,-3,6,1
CC1Sc2ccc(S(=O)(=O)N3CCC(C(=O)NCCc4ccccc4)CC3)cc2NC1=O (stereo not given),8,0,-4,-7,-4
CCOc1ccc(S(=O)(=O)Nc2ccc(C(=O)NCC(c3ccco3)N3CCCCC3)cc2)cc1 (stereo not given),33*,0,-21,0,4
CCCCN1C(=O)C2(NNc3ccccc3O2)c2ccccc21 (stereo not given),74*,14,-15,nt,-2
Cc1ccc(OCCCC(=O)N2CCN(S(=O)(=O)c3cccc(F)c3)CC2)cc1,6,-1,5,-33*,-4
CC(C)Nc1nc(NC(C)(C)C)nc(Oc2ccc(=O)n(C)n2)n1,47*,0,-2,14,0
Cc1ccc(O)c(NC(=O)CSc2n[nH]c(C)c2[N+](=O)[O-])c1,16,0,0,-34*,-7
CCN(CC)CCCNC(=O)c1cc(-c2ccc(O)cc2)on1,5,0,16,-44*,-5
COC(=O)Cc1ccc(NC(=O)c2ccc(C)c(C)c2)cc1,-1,-1,-5,5,-9
COc1cc(OC)cc(C(=O)NNC(=O)CCc2nc3ccccc3c(=O)[nH]2)c1,15,0,-4,19,nt
C=CCNC(=S)NNC(=O)c1csc(C)c1CC,0,-1,1,-16,0
O=C(NCCc1ccc([N+](=O)[O-])cc1)c1ccccc1,3,-2,3,8,1
CCOC(=O)c1ccc(NC(=O)CN(c2ccc(C)cc2)S(=O)(=O)c2c(C)nn(C)c2C)cc1,6,2,-5,11,-6
COCCN1C(=O)/C(=C/c2ccc(N3CCCC3)cc2)SC1=S,258*,44*,-5,-1,0
CCc1ccc(NC(=O)C(=O)NCC(c2cccnc2)N2CCN(C)CC2)cc1 (stereo not given),53*,0,3,2,9
CCn1c(Cc2ccccc2)nnc1SCC(=O)NC1CC1,0,0,9,-32*,1
Cc1ccc(NC(=O)CCS(=O)(=O)c2ccc3c(c2)oc(=O)n3C)c(Br)c1,-1,0,-3,-1,-3
Cc1cc(C)c2c(=O)cc(C(=O)Nc3sc4c(c3C(=O)NCC3CCCO3)CCCC4)oc2c1 (stereo not given),-1,0,2,-16,0
CCN1C(=O)S/C(=C/c2c(OCc3ccc(C(=O)O)cc3)ccc3ccccc23)C1=O,4,0,-1,-10,-1
COc1ccc(Cl)cc1NC(=O)CN1CCC(n2nnc3cc(C)ccc32)CC1,2,0,0,-37*,-8
